For 40 molecules, growth, % of control results are on record in PubChem BioAssay (NCATS).

Structures are written as SMILES.

The assay in a line: qHTS profiling of the MIPE4 collection as inhibitors of Plasmodium falciparum (HB3) proliferation (AID 743347). As to conditions: P. falciparum HB3 in erythrocytes, SYBR Green DNA, 72 h; at 28.5 µM (top of the series) unless noted. The text has this: Plasmodium falciparum is a virulent malarial parasite that kills 1-2 million people worldwide each year. Transmitted by mosquitoes, the sporozoite form of the parasite enters the blood stream to infect hepatocytes, where they become merozoites that infect red blood cells (erythrocytes). Within erythrocytes, merozoites begin a […] cycle of growth and division, after which the parasite is released to infect new red blood cells. Gametocytes, which form within erythrocytes as well, circulate in the bloodstream and are ingested by the mosquito, thereby completing the life cycle. To profile malarial isolates for differential chemical responses and to identify inhibitors of malarial growth, an assay that measures P. falciparum growth and replication within erythrocytes was employed. This assay uses a DNA binding fluorescent dye (SYBR Green) to detect parasite DNA following cell lysis. Because mature erythrocytes lack DNA, only Plasmodium-derived DNA is detected.
The SYBR Green viability assay was adapted from a method described previously (Plouffe et al., 2008). For screening 3 ul culture medium was dispensed into 1536 well black clear bottom plates (Aurora Biotechnologies) using a Multidrop Combi (Thermo Fisher Scientific Inc.), 23 nL compounds in DMSO were added by a pin tool (Kalypsys), and 5 ul of erythrocytes infected with P. falciparum (0.3% parasitemia, 2.5% hematocrit final concentration) were added. The plates were incubated at 37 C in a humidified incubator in 5% CO2 for 72 h, and 2 ul lysis buffer (20 mM Tris HCl, 10 mM EDTA, 0.16% saponin, 1.6% triton X, 10X SYBR Green I supplied as 10,000X […] by Invitrogen) was added to each well. The plates were mixed for 25 sec with gentle shaking and incubated overnight at room temperature in the dark. The following morning, fluorescence intensity at 485(14) nm excitation and 535(25) nm emission wavelengths was measured on an EnVision (Perkin Elmer) plate reader. Plate reads were normalized relative to the control inhibitor (0.29 uM artemisinin) and vehicle (DMSO) wells present on each plate and then corrected by an algorithm using vehicle-only control plates at the beginning and end of the compound plate stack.
(In general: In qHTS, concentration-response curves come from the screen itself.)
On to `CCCCn1c(=O)n(Cc2ccccc2F)c(=O)c2[nH]c(Cc3ccc(NC(C)=O)cc3)nc21`, for which the growth, % of control worked out at 314%. Next, `COc1ccc(-c2cc3nccn3c(Nc3ncccc3C(N)=O)n2)cc1OC`: 2.93%; `OC[C@H]1O[C@@H](OCCc2ccc(O)cc2)[C@H](O)[C@@H](O)[C@H]1O`: 104%; `CON(C)C(=O)N1N=C(c2cc(F)ccc2F)S[C@]1(CCCN)c1ccccc1`: 8.3%. The same measure for `CN(C(Cc1ccc(OS(=O)(=O)c2cccc3cnccc23)cc1)C(=O)N1CCN(c2ccccc2)CC1)S(=O)(=O)c1cccc2cnccc12` (stereo not given): 8.15%. Next, `Cc1cc(C(C)Nc2ccccc2)c2nc(N3CCOCC3)cc(=O)n2c1` (stereo not given): 15.4%. In turn, `CCOC(=O)N1c2ccc(C(F)(F)F)cc2[C@@H](N(Cc2cc(C(F)(F)F)cc(C(F)(F)F)c2)C(=O)OC)C[C@H]1CC` registered a growth, % of control of 3.55%.

In turn, `CN[C@H]1[C@@H](O[C@@H]2[C@H](O[C@@H]3[C@@H](O)[C@@H](O)[C@@H](N=C(N)N)[C@@H](O)[C@@H]3N=C(N)N)O[C@H](C)[C@@]2(O)C=O)O[C@@H](CO)[C@@H](O)[C@H]1O` returned a growth, % of control of 89.1% [at 9.64 µM].

`CC[C@H](CC#N)OC(=O)N[C@@H](C)c1cccc(NC(=O)Nc2ccc(-c3cnco3)c(OC)c2)c1` came in with a growth, % of control of 9.12%.

`O=c1[nH]c(=O)n([C@H]2C[C@@H](O)[C@@H](CO)O2)cc1I` yielded a growth, % of control of 62.7%. Next, `CCn1c(-c2nonc2N)nc2cncc(CNC3CCNCC3)c21`: 7.55%; `C=CC[N+]1([C@H]2C[C@H]3[C@@H]4CC[C@H]5C[C@H](O)[C@@H](N6CCOCC6)C[C@]5(C)[C@@H]4CC[C@]3(C)[C@H]2OC(C)=O)CCCC1`: 40.8%. The same measure for `Cn1cc(-c2ccc3nnc(Sc4ccc5ncccc5c4)n3n2)cn1`: 43.3%; for `C[C@@H](NC(=O)c1ncnc(N)c1Cl)c1ncc(C(=O)Nc2cc(C(F)(F)F)c(Cl)cn2)s1`: 60.9%. Next, `CC(=O)Nc1cccc(-n2c(=O)n(C3CC3)c(=O)c3c(Nc4ccc(I)cc4F)n(C)c(=O)c(C)c32)c1`: 2.56%.

`CC(C)CN(C[C@@H](O)[C@H](Cc1ccccc1)NC(=O)O[C@H]1CO[C@H]2OCC[C@H]21)S(=O)(=O)c1ccc(N)cc1` yielded a growth, % of control of 8.15%. The same measure for `CCC=CC[C@H]1C(=O)CC[C@@H]1CC(=O)OC`: 79.8%; for `CO[C@@H]1C(N(C)C(=O)c2ccccc2)C[C@H]2O[C@]1(C)n1c3ccccc3c3c4c(c5c6ccccc6n2c5c31)C(=O)NC4=O` (stereo not given in full): 28.7%; for `N[C@@H](CC(=O)N1CCn2c(nnc2C(F)(F)F)C1)Cc1cc(F)c(F)cc1F`: 104%. Next, `NC(=O)c1nnn(Cc2cc(Cl)c(C(=O)c3ccc(Cl)cc3)c(Cl)c2)c1N`: 6.97%; `COc1cc(Cl)cn2c(-c3cccc(NC4CNC4)n3)cnc12`: 42.7%; `CC[C@@H]([C@H](C)O)n1ncn(-c2ccc(N3CCN(c4ccc(OCC5CO[C@@](Cn6cncn6)(c6ccc(F)cc6F)C5)cc4)CC3)cc2)c1=O` (stereo not given in full): 5.52%. Next, `COc1cc([C@H]2Oc3cc([C@H]4Oc5cc(O)cc(O)c5C(=O)[C@H]4O)ccc3O[C@H]2CO)ccc1O`: 12.9%; `O=C(Nc1cccc(C(F)(F)F)c1)Nc1cc(S(=O)(=O)NC2CC2)ccc1-c1ccsc1`: 78.9%; `CCN1CCC(n2cc(CNc3cc(Cl)c4ncc(C#N)c(Nc5ccc(F)c(Cl)c5)c4c3)nn2)CC1`: 7.52%. For the molecule `CNC(=O)[C@H](Cc1ccccc1)NC(=O)[C@H](CC(C)C)[C@H](CSc1cccs1)C(=O)NO`, the growth, % of control was determined as 4.59%.

For `CCCCCCCCCCCCCC(=O)N[C@H](CO)[C@H](O)c1ccc([N+](=O)[O-])cc1`, the growth, % of control came out at 24.3%. Regarding `O=c1[nH]c(=O)n([C@H]2C[C@@H](O)[C@@H](CO)O2)cc1C(F)(F)F`, the growth, % of control stood at 36.7%. Take `COc1ccc(-c2cc(=O)c3c(O)cc(O[C@@H]4O[C@H](CO[C@@H]5O[C@@H](C)[C@H](O)[C@@H](O)[C@@H]5O)[C@@H](O)[C@H](O)[C@@H]4O)cc3o2)cc1O`: the growth, % of control is 23.4%. The same measure for `CCCCOCCOc1nc(-c2ccc(C(=O)O)c(F)c2)sc1C`: 85%; for `O=S(=O)(NCCNCC=Cc1ccc(Br)cc1)c1cccc2cnccc12`: 33.3%; for `Cc1ccc2c(c1)C(=O)[C@]1(O)CCN(c3ccccc3)C1=N2`: 76.8%. `CNC(=O)c1c(-c2ccc(F)cc2)oc2cc(N(CCO)S(C)(=O)=O)c(C3CC3)cc12` registered a growth, % of control of 4.16%. `C[C@H]1O[C@@H](n2cc(F)c(=O)[nH]c2=O)[C@H](O)[C@H]1O`: the growth, % of control came to 53%. Turning to `CCCCC(C=O)NC(=O)C(CC(C)C)NC(=O)OCc1ccccc1` (stereo not given), the growth, % of control amounted to 4.08%.

The molecule `CCOC(=O)[C@H](CCc1ccccc1)N[C@@H](C)C(=O)N1CCCC1C(=O)O` (stereo not given in full) displayed a growth, % of control of 95.2%.

As for `CC(=O)OCC(=O)[C@@]12OC(C)(C)O[C@H]1C[C@H]1[C@@H]3C[C@H](F)C4=CC(=O)C=C[C@]4(C)[C@@]3(F)[C@@H](O)C[C@@]12C`, the growth, % of control is 61.2%. `CCCC1OC2C[C@@H]3[C@H]4CCC5=CC(=O)C=C[C@]5(C)[C@H]4C(O)C[C@]3(C)[C@]2(C(=O)CO)O1` (stereo not given in full): the growth, % of control came to 5.33%.

On to `NCc1c[nH]c(=S)n1[C@H]1CCc2c(F)cc(F)cc2C1`, for which the growth, % of control was 4.48%.

In the case of `Cc1ccc(S(=O)(=O)Nc2nc3ccccc3nc2Nc2ccc3nsnc3c2)cc1`, the growth, % of control is 77.4% [at 9.64 µM].
